In PubChem BioAssay (NCI):
The panel holds about 79,000 compounds, 15% with a hit somewhere; the sample as a whole holds those more often. The source made the active and inactive calls. No stated cut-off is given here; in the data, active means growth inhibition above about 70%; inactive means the rest.

Legend:
[1] = NCI Yeast Anticancer Drug Screen. Data for the wt1 strain (AID 149);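 further: 0% = growth of vehicle-treated wt1 cultures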; details: S. cerevisiae wt1 strain (SPY 50644) growth inhibition, stronger effect = higher value
Procedure, shortened: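 The wt1 strain was treated with compounds, and growth was compared with vehicle-treated cultures to give inhibition.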

[2] = NCI Yeast Anticancer Drug Screen. Data for the rad50EPP+ strain (AID 151);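 further: 0% = growth of vehicle-treated control cultures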; details: S. cerevisiae rad50 mutant strain, stronger effect = higher value
Procedure, shortened: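 Vehicle-normalised growth inhibition; rad50EPP+ yeast strain, altered in DNA damage repair, compound-treated.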

[3] = NCI Yeast Anticancer Drug Screen. Data for the mgt1 strain (AID 153); details: S. cerevisiae mgt1 mutant growth inhibition, stronger effect = higher value
Procedure, shortened: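 Vehicle-normalized growth inhibition is determined in mgt1 yeast, a strain selected for a defined alteration in DNA repair or cell cycle control.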

[4] = NCI Yeast Anticancer Drug Screen. Data for the rad50 strain (AID 155);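 further: 0% = growth of vehicle-only cultures of the same strain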; details: S. cerevisiae rad50 strain growth inhibition, stronger effect = higher value
Procedure, shortened: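 Cells are treated with compound, grown, and their growth is then scored against vehicle-only cultures of the same repair-deficient yeast strain.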

[5] = NCI Yeast Anticancer Drug Screen. Data for the mec2-1 strain (AID 157); details: S. cerevisiae mec2-1 strain, stronger effect = higher value
Procedure, shortened: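 Mutant yeast (mec2-1) grown with compound; growth inhibition relative to vehicle control reported.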

[6] = NCI Yeast Anticancer Drug Screen. Data for the rad14 strain (AID 159);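 further: 0% = growth of vehicle-treated control cultures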; details: S. cerevisiae rad14 strain growth inhibition, stronger effect = higher value
Procedure, shortened: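 Readout: yeast growth inhibition, referenced to vehicle-only cultures. Strain bears a defined alteration in DNA damage repair.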

[7] = NCI Yeast Anticancer Drug Screen. Data for the sgs1 mgt1 strain (AID 161);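 further: 0% = growth of cultures given vehicle only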; details: S. cerevisiae sgs1 mgt1 strain, stronger effect = higher value
Procedure, shortened: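 Compounds are added to genetically altered yeast, and growth is compared with cultures given vehicle alone to give percent inhibition.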

[8] = NCI Yeast Anticancer Drug Screen. Data for the CLN2oe strain (AID 163);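 further: 0% = growth of vehicle-only control cultures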; details: S. cerevisiae CLN2oe strain, stronger effect = higher value
Procedure, shortened: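 Compounds are applied to yeast harbouring a defined cell-cycle control change; reduced growth compared with vehicle-treated controls gives the value.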

[9] = NCI Yeast Anticancer Drug Screen. Data for the cln2 rad14 strain (AID 165);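 further: 0% = growth equal to vehicle treated cultures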; details: S. cerevisiae cln2 rad14 strain, stronger effect = higher value
Procedure, shortened: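 Readout is yeast growth inhibition versus vehicle-treated controls, using a strain with cln2 and rad14 alterations exposed to compound.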

[10] = NCI Yeast Anticancer Drug Screen. Data for the bub3 strain (AID 167); details: S. cerevisiae bub3 mutant strain, stronger effect = higher value
Procedure, shortened: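 Part of a panel of yeast mutants defective in DNA damage repair or cell cycle regulation. Each strain is grown with compound, and inhibition is calculated relative to solvent-treated cultures.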

[11] = NCI Yeast Anticancer Drug Screen. Data for the wt2 strain (AID 169);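 further: 0% = growth of vehicle-treated yeast cultures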; details: S. cerevisiae wt2 strain growth inhibition, stronger effect = higher value
Procedure, shortened: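 Against vehicle-treated controls, the growth of yeast exposed to each compound was compared, and the inhibition was recorded.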

[12] = NCI Yeast Anticancer Drug Screen. Data for the mlh1 strain (AID 171);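 further: 0% = growth of vehicle-treated control cultures of the same strain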; details: S. cerevisiae mlh1 strain growth inhibition, stronger effect = higher value
Procedure, shortened: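 Measured: yeast growth. Reference: vehicle-treated controls. Organism: strain with a defined alteration affecting DNA damage repair or cell cycle control, treated with compound.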

[13] = NCI Yeast Anticancer Drug Screen. Data for the sgs1 strain (AID 173);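 further: 0% = growth of vehicle-only control cultures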; details: S. cerevisiae sgs1 mutant, stronger effect = higher value
Procedure, shortened: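 Each compound was added to cultures of the altered yeast strain. Growth was recorded, and inhibition was derived by comparison with vehicle controls.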

[14] = NCI Yeast Anticancer Drug Screen. Data for the mlh1 rad18 strain (AID 175); details: S. cerevisiae mlh1 rad18 strain growth inhibition, stronger effect = higher value
Procedure, shortened: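 Genetically defined yeast (DNA repair-deficient) exposed to compounds; growth inhibition determined relative to vehicle.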

[15] = NCI Yeast Anticancer Drug Screen. Data for the rad18 strain (AID 177); details: S. cerevisiae rad18 mutant growth inhibition, stronger effect = higher value
Procedure, shortened: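 Vehicle-treated cultures served as the baseline for scoring compound-induced growth inhibition in DNA-repair-mutant yeast.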

[16] = at 5.0 µM (retest, dose inferred, filed as 0.5)
[17] = at 50.0 µM (retest, dose inferred, filed as 5.0)

Measured: growth inhibition

COc1ccc2nc3cccc([N+](=O)[O-])c3c(NCCCO)c2c1
active: [1]; at 11.0 µM 94% | [1]; at 33.0 µM 97% | [1]; at 100.0 µM 97% | [2]; at 11.0 µM 75% | [2]; at 33.0 µM 94% | [2]; at 100.0 µM 97% | [3]; at 11.0 µM 92% | [3]; at 33.0 µM 96% | [3]; at 100.0 µM 96% | [4]; at 1.2 µM 87% | [4]; at 3.7 µM 93% | [4]; [16] 95% | [4]; at 11.0 µM 95% | [4]; at 33.0 µM 97% | [4]; [17] 98% | [4]; at 50.0 µM 86.8% | [4]; at 100.0 µM 97% | [5]; at 1.2 µM 93% | [5]; at 3.7 µM 96% | [5]; [16] 97% | [5]; at 11.0 µM 98% | [5]; at 33.0 µM 98% | [5]; [17] 99% | [5]; at 50.0 µM 91% | [5]; at 100.0 µM 96% | [6]; at 1.2 µM 97% | [6]; at 3.7 µM 98% | [6]; at 11.0 µM 99% | [6]; at 33.0 µM 99% | [6]; at 100.0 µM 95% | [7]; [16] 95% | [7]; [17] 98% | [7]; at 50.0 µM 82.9% | [8]; at 11.0 µM 88% | [8]; at 33.0 µM 95% | [8]; at 100.0 µM 98% | [9]; [16] 99% | [9]; [17] 99% | [9]; at 50.0 µM 89.4% | [10]; at 11.0 µM 87% | [10]; at 33.0 µM 97% | [10]; [17] 99% | [10]; at 50.0 µM 85.2% | [10]; at 100.0 µM 99% | [11]; at 11.0 µM 88% | [11]; at 33.0 µM 96% | [11]; at 100.0 µM 98% | [12]; at 3.7 µM 80% | [12]; at 11.0 µM 94% | [12]; at 33.0 µM 97% | [12]; at 100.0 µM 97% | [13]; at 1.2 µM 93% | [13]; at 3.7 µM 95% | [13]; at 11.0 µM 97% | [13]; at 33.0 µM 98% | [13]; at 100.0 µM 97% | [14]; [16] 97% | [14]; [17] 99% | [14]; at 50.0 µM 81.8% | [15]; at 1.2 µM 96% | [15]; at 3.7 µM 96% | [15]; at 11.0 µM 96% | [15]; at 33.0 µM 96% | [15]; at 100.0 µM 97%
inactive: [1]; at 1.2 µM 15% | [1]; at 3.7 µM 62% | [2]; at 1.2 µM 9% | [2]; at 3.7 µM 35% | [3]; at 1.2 µM 12% | [3]; at 3.7 µM 51% | [8]; at 1.2 µM 6% | [8]; at 3.7 µM 43% | [10]; at 1.2 µM -9% | [10]; at 3.7 µM 14% | [10]; [16] 16% | [11]; at 1.2 µM 6% | [11]; at 3.7 µM 33% | [12]; at 1.2 µM 35%
